# About 410 targets per protein were measured; listed, in parts, are those with the strongest signals and a random draw of the rest.
# B1: PpFlo2 (Pichia pastoris) (protein)
# chain: MGSSHHHHHHSSGLVPRGSHMDDSGNGDNSDTAYGCDITTNAVDGFDATIYQYNANDLRLIRDPTFMSTGYLGRNVLNKISGVTVPGFNIWNPSSRTATVYGVKNVNYYNMVLELKGYFKADVSGDYKLTLSHIDDSSMLFFGKETAFKCCDAGSIPLNEAPTDYSLFTIKPSNQVNSEVISATQYLEAGKYYPVRIVFVNALERARFDFKLTIPSGAVLDDFQNYIYQFGDLDENSCHE
# How the values were obtained:
# Test in all cases: glycan array binding signal (z-score within array); higher = stronger binding
# Conditions in all cases: glycan notation: IUPAC condensed, linker removed
# [1] = biological target: GlcNAc(b1-3)Gal(b1-4)GlcNAc(b1-3)Gal(b1-4)GlcNAc(b1-2)Man(a1-3)[GlcNAc(b1-3)Gal(b1-4)GlcNAc(b1-3)Gal(b1-4)GlcNAc(b1-2)Man(a1-6)]Man(b1-4)GlcNAc(b1-4)[Fuc(a1-6)]GlcNAc
# Summary of the method: (§1)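 From the Consortium for Functional Glycomics database, 3228 arrays were curated, keeping only those whose protein sequence was available. Binding is given as a within-array Z-score averaged across arrays sharing a protein sequence and across linkers. Negative Z-scores can be read as non-binding.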
# [2] = biological target: GlcNAc(b1-3)Gal(b1-4)GlcNAc(b1-3)Gal(b1-4)GlcNAc(b1-3)Gal(b1-4)GlcNAc(b1-2)Man(a1-3)[GlcNAc(b1-3)Gal(b1-4)GlcNAc(b1-3)Gal(b1-4)GlcNAc(b1-3)Gal(b1-4)GlcNAc(b1-2)Man(a1-6)]Man(b1-4)GlcNAc(b1-4)GlcNAc
# Summary of the method: as §1
# [3] = biological target: GlcNAc(b1-3)Gal(b1-4)GlcNAc(b1-3)Gal(b1-4)GlcNAc(b1-3)Gal(b1-4)GlcNAc(b1-2)Man(a1-3)[GlcNAc(b1-3)Gal(b1-4)GlcNAc(b1-3)Gal(b1-4)GlcNAc(b1-3)Gal(b1-4)GlcNAc(b1-2)Man(a1-6)]Man(b1-4)GlcNAc(b1-4)[Fuc(a1-6)]GlcNAc
# Summary of the method: as §1
# [4] = biological target: GlcNAc(b1-3)Gal(b1-4)GlcNAc(b1-3)Gal(b1-4)GlcNAc(b1-3)Gal(b1-4)GlcNAc(b1-3)Gal(b1-4)GlcNAc(b1-2)Man(a1-3)[GlcNAc(b1-3)Gal(b1-4)GlcNAc(b1-3)Gal(b1-4)GlcNAc(b1-3)Gal(b1-4)GlcNAc(b1-3)Gal(b1-4)GlcNAc(b1-2)Man(a1-6)]Man(b1-4)GlcNAc(b1-4)GlcNAc
# Summary of the method: as §1
# [5] = biological target: GlcNAc(b1-3)Gal(b1-4)GlcNAc(b1-3)Gal(b1-4)GlcNAc(b1-3)Gal(b1-4)GlcNAc(b1-3)Gal(b1-4)GlcNAc(b1-2)Man(a1-3)[GlcNAc(b1-3)Gal(b1-4)GlcNAc(b1-3)Gal(b1-4)GlcNAc(b1-3)Gal(b1-4)GlcNAc(b1-3)Gal(b1-4)GlcNAc(b1-2)Man(a1-6)]Man(b1-4)GlcNAc(b1-4)[Fuc(a1-6)]GlcNAc
# Summary of the method: as §1
# [6] = biological target: GlcNAc(b1-3)Gal(b1-4)GlcNAc(b1-3)Gal(b1-4)GlcNAc(b1-3)Gal(b1-4)GlcNAc(b1-3)Gal(b1-4)GlcNAc(b1-2)[GlcNAc(b1-3)Gal(b1-4)GlcNAc(b1-3)Gal(b1-4)GlcNAc(b1-3)Gal(b1-4)GlcNAc(b1-3)Gal(b1-4)GlcNAc(b1-6)]Man(a1-6)[GlcNAc(b1-3)Gal(b1-4)GlcNAc(b1-3)Gal(b1-4)GlcNAc(b1-3)Gal(b1-4)GlcNAc(b1-3)Gal(b1-4)GlcNAc(b1-2)Man(a1-3)]Man(b1-4)GlcNAc(b1-4)[Fuc(a1-6)]GlcNAc
# Summary of the method: as §1
# [7] = biological target: GlcNAc(b1-3)Gal(b1-4)GlcNAc(b1-3)[GlcNAc(b1-3)Gal(b1-4)GlcNAc(b1-3)]GalNAc
# Summary of the method: as §1
# [8] = biological target: GlcNAc(b1-3)Gal(b1-4)GlcNAc(b1-6)[Gal(b1-3)]GalNAc
# Summary of the method: as §1
# [9] = biological target: GlcNAc(b1-4)Gal(b1-4)GlcNAc
# Summary of the method: as §1
# [10] = biological target: GlcNAc(b1-6)Gal(b1-4)GlcNAc
# Summary of the method: as §1
# [11] = biological target: GlcNAc(b1-6)GalNAc
# Summary of the method: as §1
# [12] = biological target: Man(a1-2)Man(a1-3)[Man(a1-6)]Man(a1-6)[Man(a1-2)Man(a1-3)]Man(b1-4)GlcNAc(b1-4)GlcNAc
# Summary of the method: as §1
# [13] = biological target: Man(a1-3)[Man(a1-6)]Man(b1-4)GlcNAc(b1-4)GlcNAc
# Summary of the method: as §1
# [14] = biological target: Man(a1-3)[Man(a1-6)]Man(b1-4)GlcNAc(b1-4)[Fuc(a1-6)]GlcNAc
# Summary of the method: as §1
# [15] = biological target: Neu5Ac(a2-3)Gal(b1-3)[Fuc(a1-4)]GlcNAc
# Summary of the method: as §1
# [16] = biological target: Neu5Ac(a2-3)Gal(b1-3)[GlcNAc(b1-6)]GalNAc
# Summary of the method: as §1
# [17] = biological target: Neu5Ac(a2-3)Gal(b1-4)GlcNAc(b1-2)Man(a1-3)[Neu5Ac(a2-3)Gal(b1-4)GlcNAc(b1-2)Man(a1-6)]Man(b1-4)GlcNAc(b1-4)[Fuc(a1-6)]GlcNAc
# Summary of the method: as §1
# [18] = biological target: Neu5Ac(a2-3)Gal(b1-4)GlcNAc(b1-2)[Neu5Ac(a2-3)Gal(b1-4)GlcNAc(b1-4)]Man(a1-3)[GlcNAc(b1-4)][Neu5Ac(a2-3)Gal(b1-4)GlcNAc(b1-4)Man(a1-6)]Man(b1-4)GlcNAc(b1-4)GlcNAc
# Summary of the method: as §1
# [19] = biological target: Neu5Ac(a2-3)Gal(b1-4)GlcNAc(b1-3)Gal(b1-4)GlcNAc
# Summary of the method: as §1
# [20] = biological target: Neu5Ac(a2-3)Gal(b1-4)GlcNAc(b1-3)Gal(b1-4)GlcNAc(b1-2)Man(a1-3)[Neu5Ac(a2-3)Gal(b1-4)GlcNAc(b1-3)Gal(b1-4)GlcNAc(b1-2)Man(a1-6)]Man(b1-4)GlcNAc(b1-4)GlcNAc
# Summary of the method: as §1
# [21] = biological target: Neu5Ac(a2-3)GalNAc(b1-4)GlcNAc
# Summary of the method: as §1
# [22] = biological target: Neu5Ac(a2-6)Gal(b1-4)GlcNAc(b1-2)Man(a1-3)Man(b1-4)GlcNAc(b1-4)GlcNAc
# Summary of the method: as §1
# [23] = biological target: Neu5Ac(a2-6)Gal(b1-4)GlcNAc(b1-2)Man(a1-3)[Neu5Ac(a2-3)Gal(b1-4)GlcNAc(b1-2)Man(a1-6)]Man(b1-4)GlcNAc(b1-4)GlcNAc
# Summary of the method: as §1
# [24] = biological target: Neu5Ac(a2-6)Gal(b1-4)GlcNAc(b1-2)Man(a1-6)[GlcNAc(b1-2)Man(a1-3)]Man(b1-4)GlcNAc(b1-4)GlcNAc
# Summary of the method: as §1
# [25] = biological target: Neu5Ac(a2-8)Neu5Ac(a2-3)Gal(b1-4)Glc
# Summary of the method: as §1
# [26] = biological target: Neu5Gc(a2-3)Gal(b1-3)GlcNAc
# Summary of the method: as §1
# [27] = biological target: Neu5Gc(a2-3)Gal(b1-4)GlcNAc
# Summary of the method: as §1
# [28] = biological target: Neu5Gc(a2-8)Neu5Gc(a2-6)Gal(b1-4)GlcNAc
# Summary of the method: as §1
binder,measurement,setting,value
B1,glycan array binding signal (z-score),[1],6.15
same,glycan array binding signal (z-score),[2],4.24
same,glycan array binding signal (z-score),[3],7.22
same,glycan array binding signal (z-score),[4],7.34
same,glycan array binding signal (z-score),[5],7.63
same,glycan array binding signal (z-score),[6],4.18
same,glycan array binding signal (z-score),[7],4.33
same,glycan array binding signal (z-score),[8],2.11
same,glycan array binding signal (z-score),[9],0.414
same,glycan array binding signal (z-score),[10],0.578
same,glycan array binding signal (z-score),[11],0.967
same,glycan array binding signal (z-score),[12],-0.276
same,glycan array binding signal (z-score),[13],0.074
same,glycan array binding signal (z-score),[14],-0.248
same,glycan array binding signal (z-score),[15],-0.304
same,glycan array binding signal (z-score),[16],0.351
same,glycan array binding signal (z-score),[17],-0.271
same,glycan array binding signal (z-score),[18],-0.271
same,glycan array binding signal (z-score),[19],-0.293
same,glycan array binding signal (z-score),[20],-0.239
same,glycan array binding signal (z-score),[21],-0.302
same,glycan array binding signal (z-score),[22],-0.293
same,glycan array binding signal (z-score),[23],-0.271
same,glycan array binding signal (z-score),[24],2.77
same,glycan array binding signal (z-score),[25],-0.301
same,glycan array binding signal (z-score),[26],-0.301
same,glycan array binding signal (z-score),[27],-0.299
same,glycan array binding signal (z-score),[28],-0.273

# From the supplement of paper PMC8728848
